# Reference: ChEMBL document CHEMBL3988442, “University of Dundee, Small-Polar-MMV Screening Library” (2021)
# About 960 (1.5%) of roughly 66,000 compounds showed an effect of 50% or more. Only a selection was taken, and strong results are over-represented in it overall.
# System: Trypanosoma brucei
# Assay: Trypanosoma brucei 72 hour study
# Format: functional, organism-based
# Parameters: scale not given: in the data most compounds retested in dose-response had high values
compound,measurement,setting,value
Cn1nc(N2CCCC(C(=O)Nc3nc4ccccc4s3)C2)ccc1=O (stereo unspecified),Percent Effect,"30 µM, 30.03 µM",-10.15%
Cc1nc(COC[C@@H]2CCC[C@@]23CN(C)CCO3)cs1.O=C(O)C(F)(F)F,Percent Effect,"30 µM, 30.03 µM",42.28%
CCc1nnsc1C(=O)NC1CCN(CCOc2ccc(Br)cc2)CC1,Percent Effect,"30.3 µM, […]",50.82%
Cc1nc(C(=O)NC2CCN(CCOc3ccc(Br)cc3)CC2)cs1,Percent Effect,"30.3 µM, […]",34.31%
Cc1ncc(C(=O)NC2CCN(CCOc3ccc(Br)cc3)CC2)s1,Percent Effect,"30.3 µM, […]",9.7%
CN(C)CC1CN(C(=O)Cc2ccccc2)Cc2nccn2C1.O=C(O)C(F)(F)F (stereo unspecified),Percent Effect,"30 µM, 30.03 µM",-30.18%
CC(=O)N1CCC2(CCN(C(=O)c3ccc(Cl)c(C(F)(F)F)c3)C2)C1 (stereo unspecified),Percent Effect,"30 µM, 30.03 µM",28.83%
NC(=O)C1CCCN1Cc1cccc(NC(=O)c2ccsc2)c1 (stereo unspecified),Percent Effect,"30 µM, 30.03 µM",12.83%
NC(=O)C1CCN(Cc2cccc(NC(=O)c3ccsc3)c2)CC1,Percent Effect,"30 µM, 30.03 µM",50.19%
NC(=O)C1CCCN1Cc1cccc(NC(=O)c2cc(Cl)cc(Cl)c2)c1 (stereo unspecified),Percent Effect,"30 µM, 30.03 µM",26.87%
O=C(c1cc(C2CCCCN2CCO)n[nH]1)N1CCOCC1.O=CO (stereo unspecified),Percent Effect,"30.3 µM, […]",-18.9%
CC(C)c1cc(C(=O)N2CCc3nc(C4CCCN4)ncc3C2)cs1.Cl (stereo unspecified),Percent Effect,"30.3 µM, […]",-27.95%
CCN(CC)Cc1ccc(C(=O)N2CCCC2c2cnn(C)c2)o1 (stereo unspecified),Percent Effect,10 µM,2.271%
CCOc1ccccc1NC(=O)CN(C)Cc1ccccc1Cl,Percent Effect,"30 µM, 30.03 µM",104.4%
CCOc1cccc(CNc2ccccc2Cl)c1O,Percent Effect,"30 µM, 30.03 µM",-19.48%
CN(CC(=O)Nc1ccccc1C(=O)NC1CC1)Cc1ccccc1Cl,Percent Effect,"30 µM, 30.03 µM",-3.79%
CCOC(=O)c1ccccc1NC(=O)CN(C)Cc1ccccc1Cl.O=C(O)C(=O)O,Percent Effect,"30 µM, 30.03 µM",103.8%
CCOc1ccccc1NC(=O)NCc1ccoc1,Percent Effect,"30 µM, 30.03 µM",-38.02%
CNC(=O)CN(C)Cc1ccc(F)cc1Cl,Percent Effect,"30 µM, 30.03 µM",-10.17%
O=C(NCCc1cccs1)[C@H]1CO[C@H]2CCN(CC3CC3)C[C@H]2C1.O=C(O)C(F)(F)F,Percent Effect,"30.3 µM, […]",-52.96%
CN(CC(=O)c1ccc2[nH]c(=O)[nH]c2c1)Cc1ccc2c(c1)OCO2,Percent Effect,"30.3 µM, […]",2.207%
CCOCC(O)CN1CCN(C(=O)c2ccc(N(C)C)nn2)CC1 (stereo unspecified),Percent Effect,"30.3 µM, […]",-26.53%
same,Percent Effect,"10 mM, 10 mM as filed; unlikely as a test dose",-123.6%
Cc1noc(NC(=O)c2ccc(C#N)cc2)n1,Percent Effect,"30.3 µM, […]",-1.812%
Cc1noc(NC(=O)c2ccc(Br)cc2)n1,Percent Effect,"30 µM, 30.03 µM",95.54%
Cc1noc(NC(=O)c2cccc(Br)c2)n1,Percent Effect,"30.3 µM, […]",69.68%
COc1cc(C(=O)Nc2nc(C)no2)ccc1OC(F)F,Percent Effect,10 µM,-60.85%
COc1cc(C(=O)Nc2nc(C)no2)ccc1C,Percent Effect,"30 µM, 30.03 µM",38.15%
Cc1noc(NC(=O)c2ccc(OC(F)(F)F)cc2)n1,Percent Effect,"30 µM, 30.03 µM",107.1%
Cc1noc(NC(=O)c2ccccc2)n1,Percent Effect,"30.3 µM, […]",22.26%
Cc1noc(NC(=O)c2ccc(F)cc2)n1,Percent Effect,"30.3 µM, […]",23.19%
Cc1noc(NC(=O)CCNC(=O)c2ccc(Br)cc2)n1,Percent Effect,"30.3 µM, […]",-27.06%
Cc1noc(NC(=O)c2ccc(C)c(F)c2)n1,Percent Effect,"30 µM, 30.03 µM",65.47%
Cc1ccc(C(=O)Nc2nc(C)no2)cc1,Percent Effect,"30.3 µM, […]",24.35%
COc1cc(C(=O)Nc2nc(C)no2)cc(OC)c1Br,Percent Effect,10 µM,-27.84%
CN1CCc2c(C#N)c(NCCCN3CCOCC3)n3cnnc3c2C1.Cl.Cl,Percent Effect,"30 µM, 30.03 µM",29.08%
CCOc1ccccc1CN1CCc2nc3ccsc3c(=O)n2CC1.Cl,Percent Effect,"30.3 µM, […]",-5.491%
CCOC1COC2(CCN(Cc3ccc(C)c(C)c3)CC2)C1.O=C(O)C(F)(F)F (stereo unspecified),Percent Effect,"30.3 µM, […]",17.79%
COc1ccc(NS(=O)(=O)c2cnc(NC(C)=O)s2)cc1,Percent Effect,"30.3 µM, […]",-9.359%
CN(Cc1cccnc1)[C@@H]1CN(Cc2cnn(C)c2)[C@@H]2CCCO[C@H]12.O=C(O)C(F)(F)F.O=C(O)C(F)(F)F.O=C(O)C(F)(F)F.O=C(O)C(F)(F)F,Percent Effect,"30.3 µM, […]",-6.057%
O=C(Nc1cccnc1)C1=NN(c2ccccc2)C(=O)CN1,Percent Effect,10 µM,-65.06%
O=C(NCc1cccnc1)C1=NN(c2ccccc2)C(=O)CN1,Percent Effect,"30 µM, 30.03 µM",71.31%
N#Cc1ccc(CNC(=O)C2=NN(c3ccccc3)C(=O)CN2)cc1,Percent Effect,"30 µM, 30.03 µM",-22.79%
CC(C)(C)CN1CCN(CC2CC2)C(CCO)C1 (stereo unspecified),Percent Effect,"30 µM, 30.03 µM",-40.11%
O=C(Nc1ccccn1)C1(n2cnnn2)CCCCC1,Percent Effect,"30 µM, 30.03 µM",-28.83%
O=C(O)C(F)(F)F.O=C1N(Cc2ccncc2)CCC12CCCN(c1ncc(F)cn1)C2 (stereo unspecified),Percent Effect,"30.3 µM, […]",-38.62%
COc1cc(C)c(C)cc1S(=O)(=O)NCC(O)c1cccn1C (stereo unspecified),Percent Effect,"30.3 µM, […]",93.04%
O=C(c1csc2nc(-c3ccc(Cl)cc3)cn12)N1CCCC(CO)C1 (stereo unspecified),Percent Effect,"30 µM, 30.03 µM",-27.9%
CC(C)c1nnc2ccc(N3CCCC(C(=O)Nc4nccs4)C3)nn12 (stereo unspecified),Percent Effect,"30 µM, 30.03 µM",-31.38%
NC(=O)c1ccccc1NC(=O)CCN1CCN(c2ccccc2)CC1,Percent Effect,"30 µM, 30.03 µM",4.761%
CSc1ccc(-c2nc(CN3CCC(NC(C)=O)CC3)c(C)o2)cc1,Percent Effect,"30 µM, 30.03 µM",23.08%
CCN(Cc1c(F)cccc1Cl)c1cc(C2CCNCC2)nc(C)n1,Percent Effect,"30 µM, 30.03 µM",88.22%
Cc1cc(NC(=O)c2ccc(CN3CC[C@H](O)C3)cc2)ccc1F,Percent Effect,"30.3 µM, […]",41.32%
COc1ccc(-c2nc3c([nH]2)CCCNC3=O)cc1OC,Percent Effect,"30 µM, 30.03 µM",-51.91%
O=C(O)c1ccccc1-c1c(-c2ccccc2)ncn1CC1CCCO1 (stereo unspecified),Percent Effect,"30 µM, 30.03 µM",-42.19%
Cl.c1ncc(-c2ccc(C3CNCCO3)nc2)cn1 (stereo unspecified),Percent Effect,"30.3 µM, […]",-18.07%
Cl.Cl.c1cnc(NCc2cncc3c2CCN(Cc2cccs2)C3)nc1,Percent Effect,"30 µM, 30.03 µM",-8.466%
Cc1nc(C2(O)CCCNCC2)sc1CCOc1ccc(Cl)cc1.Cl (stereo unspecified),Percent Effect,"30.3 µM, […]",101.5%
C1CCCN(C2CCCN(Cc3noc(C4CC4)n3)C2)CC1 (stereo unspecified),Percent Effect,"30.3 µM, […]",49.07%
I.c1ccc(OCCNC2=NCCCN2)cc1,Percent Effect,"30 µM, 30.03 µM",-0.004482%
CCN1CCC2(C1)CN(S(=O)(=O)c1cn(C)cn1)C2.O=C(O)C(F)(F)F.O=C(O)C(F)(F)F,Percent Effect,"30.3 µM, […]",-6.671%
CNC(=O)NC(=O)CN1CCCC(Cc2ccccc2OC)C1 (stereo unspecified),Percent Effect,"30.3 µM, […]",26.83%
Cc1nc(N(C)C)nc(C)c1NC(=O)c1ccccc1F,Percent Effect,"30 µM, 30.03 µM",-23.68%
Cc1ccc2c(c1)CN(C(=O)c1cccnc1)C(CN(C)C)CO2.Cl (stereo unspecified),Percent Effect,"30.3 µM, […]",-3.741%
COCC(C)NCc1nc(-c2ccc(C)cc2)c(-c2ccccn2)[nH]1 (stereo unspecified),Percent Effect,"30 µM, 30.03 µM",72.12%
CCN(CC)S(=O)(=O)c1ccc(CNC(=O)N2CCC(C#N)CC2)cc1,Percent Effect,"30 µM, 30.03 µM",70.46%
